Only some compounds are listed: those with a hit (about 2.5% of all), similar ones and a draw of the others.
TMEM16A act – activates or potentiates the mouse TMEM16A chloride channel; Q8BHY3; HEK293 TMEM16A/YFP-H148Q/I152L, iodide quench fluorescence; stronger effect = lower value; B-score at 10 µM; hit rate 0.3% among 340,000; AID 623877;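 active means fluorescence-ratio B-score plate-corrected deviation score at least 3 library SD below zero, with starting fluorescence score within 5 deviations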;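 further: channel opened by trigger with iodide after compound preincubation; score built on the fluorescence ratio of max minus min over baseline; more negative score means more quench and so TMEM16A activation or potentiation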
PKA-R2B act – activates the human PKA-R2B holoenzyme complex. P22694+P31323. PKA-R2B holoenzyme dissociation, Cy5-IP20 fluorescence polarization; R2B truncated from residue 108, S112A mutant; 0% DMSO only, 100% 113 µM cGMP. activation, % at 11.4 µM. hit rate 0.079% among 340,000;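 active means activation above a cutoff set at the mean over all compounds plus 3 SD, cut at about 18% in these data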;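 further: higher means more holoenzyme dissociation and a rise in polarization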
TMEM16A inh – blocks the mouse calcium-activated chloride channel TMEM16A; Q8BHY3; HEK293 TMEM16A/YFP iodide influx fluorescence, ionomycin; normalized B-score (activity score, 25-100; higher = stronger inhibition) at 10 µM; hit rate 1.2% among 310,000; AID 588511;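 active means ratio plate-corrected score three or more library SD toward inhibition, starting fluorescence score within five deviations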;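 further: score derived from kinetic fluorescence span divided by baseline fluorescence per well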
CHT PAM – allosterically activates the human high affinity choline transporter; CHT-expressing cells, membrane potential dye, choline EC20; stronger effect = higher value; LV-AA mutant CHT in HEK293 cells; B-score at 10 µM; hit rate 0.49% among 310,000;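 active means initial fluorescence not abnormally high and integrated response B-score, plate-corrected, over 3 SD above library mean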
PKA-R1A act – activators of PKA-R1A complex; P00514+P68181; PKA-R1A dissociation, Cy5-IP20 fluorescence polarization; scaled: DMSO 0%, 113 µM cGMP 100%; activation, % at 11.4 µM; hit rate 0.083% among 340,000; AID 504707;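 active means percent activation above the mean of all tested compounds plus 3 SD, cut at about 19% in these data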;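 further: higher means more PKAc released from R1A so a rise in polarization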
CHT block – human CHT choline transport inhibition. Q9GZV3. CHT-expressing cells, membrane potential dye, choline response; stronger effect = lower value. B-score at 10 µM. hit rate 0.86% among 310,000;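 active means B-score over 3 SD under the library average, and starting fluorescence ratio not unusually high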;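 further: choline stimulus applied at its EC90 after an EC20 pre-addition; B-score computed on integrated fluorescence ratio after choline addition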
CHT act confirm – human CHT activation, confirmatory screen; shares compounds with CHT PAM; CHT-expressing cells, membrane potential dye fluorescence (FDSS); % of choline EC20–EC90 response window; HEK293 expressing CHT LV-AA mutant; choline added at its EC20; activation, % at 10 µM; hit rate 91% among 2,500; AID 504833;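 active means primary screen active, with duplicate mean activation above negative control mean plus 3 SD, cut at about 11% in these data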
HEK293 MP dye – counter-screen for CHT activators: effect in parental HEK293 cells | shares compounds with CHT PAM | membrane potential dye fluorescence (FDSS); measured after EC20 choline addition | ratio readout change at 10 µM, hits read low | hit rate 62% among 2,500;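 active means duplicate-averaged ratio beyond 3 SD from buffer wells, up or down, though filed actives are nearly all decreases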
The depositor's hits bear a star; i = inactive; . = no result given.

SMILES	TMEM16A act	PKA-R2B act	TMEM16A inh	CHT PAM	PKA-R1A act	CHT block	CHT act confirm	HEK293 MP dye
Cc1ccc(NC(=O)c2cc(S(=O)(=O)N3CCCCC3)ccc2N2CCOCC2)c(C)c1	.	-7	.	.	1	.	.	.
O=C(NCCc1ccncc1)c1ccc2nc(Cc3cccc(Cl)c3)oc2c1	i	-9	i	i	1	i	.	.
COc1ccccc1C1C(C(=O)c2cc3ccccc3o2)=C(O)C(=O)N1c1cc(C)on1 (configuration not stated)	i	3	i	i	-7	i	.	.
N=c1c2c3c(sc2ncn1CCCO)CCCC3	i	-2	i	9.5*	-13	i	26*	-56*
Fc1ccc(-c2nc3ccccc3[nH]2)cc1	i	2	i	i	0	i	.	.
CCn1ccnc1CN(C)C(=O)c1ccc(OC2CCN(CCc3ccccc3)CC2)cc1	i	-4	i	i	3	i	.	.
Cc1cccc(NC(=S)NCCN2CCOCC2)c1	i	-6	i	i	-6	i	.	.
COc1ccc(Cn2c(-c3ccc(Br)cc3)c[n+]3ccccc23)cc1	i	-3	i	9.6*	-2	i	70*	-60*
O=C(ONC1=NCCCCC1)c1ccc(Cl)cc1	i	-4	i	i	-9	i	.	.
COc1cccc(-c2c(C(=O)N/N=C(\C)c3cccs3)nnn2-c2nonc2N)c1	i	-9	i	i	-4	i	.	.
O=C(O)Cc1ccc(NS(=O)(=O)c2ccc3c(c2)OCCO3)cc1	.	-4	.	.	3	.	.	.
N=c1c2c(n(Cc3ccc(F)cc3)c3c1CCC3)CCC2	i	5	i	7.1*	0	i	49*	-50*
Clc1cnc(N/N=C/c2ccncc2)c(Cl)c1	i	-4	i	i	3	i	37*	-44*
CC1CCN(c2nc3c(c(=O)n(C)c(=O)n3C)n2Cc2ccccc2)CC1	i	-4	i	6.6*	7	i	7	i
Cc1cc(NCC(c2ccccc2)c2ccccc2)n2ncnc2n1	i	-8	i	i	-1	i	.	.
CC(=O)O[C@@H](C[C@@H](C)C1=C2C[C@H](O)C3[C@@]4(C)CCC(=O)C(C)(C)C4CC[C@]3(C)[C@@]2(C)CC1)[C@H]1OC1(C)C (some centres not stated)	.	2	.	.	-12	.	.	.
Cc1c(C#N)c(NC(=O)CCl)n(Cc2ccccc2)c1C	i	-1	i	i	14	i	.	.
CN1C[C@@H]2[C@@H]3C(=O)N(Cc4ccccc4)C(=O)[C@@H]3[C@](Cc3ccccc3)(C1=O)N2C(=O)c1ccc(F)cc1	i	-8	.	.	0	.	.	.
CCCOc1cccc(-c2cc(C(=O)N/N=C/c3ccccn3)c3ccccc3n2)c1	i	0	i	i	-9	i	.	.
COCC1CCN(C(=O)c2ccc(OC3CCN(Cc4ccccn4)CC3)cc2)C1 (configuration not stated)	i	-11	i	i	-6	i	.	.
CC[n+]1c(/C=C/c2cc([N+](=O)[O-])ccc2O)ccc2ccccc21	i	6	i	i	2	i	17*	-52*
O=C(Cc1ccccc1)Nc1ccc(N2CCOCC2)cc1N1CCOCC1	i	5	i	i	0	i	.	.
CCCC(c1nnnn1C(C)(C)CC)N1CCN(C2CCCC2)CC1 (configuration not stated)	i	-8	i	8.4*	-1	i	51*	i
Cc1cc[n+](CC(=O)c2cccc([N+](=O)[O-])c2)c2ccccc12	i	-16	i	8.8*	-4	i	49*	-58*
CCOC(=O)c1cnc2c(cnn2C)c1NCCCn1ccnc1	i	-1	i	7.2*	2	i	44*	-81*
SMILES	TMEM16A act	PKA-R2B act	TMEM16A inh	CHT PAM	PKA-R1A act	CHT block	CHT act confirm	HEK293 MP dye
C=CCN1C(c2ccc(OCC)cc2)=CS/C1=C(\C#N)c1nnc2n1CCCCC2	i	-5	i	9.2*	-4	i	26*	i
CCOC(=O)c1nn(-c2ccc(Cl)cc2C)ccc1=O	i	-1	i	i	-11	i	.	.
CN1CCc2c(C#N)c(N3CCCCC3)nc(N3CCOCC3)c2C1	.	.	i	7*	.	i	43*	-53*
Cc1sc2ncnc(SCc3ccco3)c2c1C	i	1	i	i	12	i	.	.
CCCc1nn2c(=O)cc(CSCC(=O)Nc3cccc(OC)c3)nc2s1	i	0	i	i	-2	i	.	.
Cc1cccc(NC(=O)CSCC(=O)OCc2ccccn2)c1	i	3	i	i	-17	i	.	.
CSc1ccc(S(=O)(=O)NCC(=O)OCC(=O)NCc2cccs2)cc1[N+](=O)[O-]	i	-3	i	i	4	i	.	.
CN1CCCC1=Nc1c2c(nc3ccccc13)N(C)CC2	i	-2	i	8.9*	3	i	61*	-57*
CCCCCC[N+](C)(C)CCSSCC[N+](C)(C)CCCCCC	i	5	i	i	-1	i	38*	-46*
Cc1nn(S(=O)(=O)c2ccccc2)c(C)c1Sc1ccc([N+](=O)[O-])cc1	i	-4	25*	8*	1	i	29*	i
COc1ccc(C(=O)c2c(N)sc3c2CCN(C)C3)cc1	i	0	i	8.3*	0	i	41*	-53*

Screening data: PubChem, several laboratories
